# Laboratory results taken from PubChem BioAssay AID624354 (Sanford-Burnham Center for Chemical Genomics, 2012).
# The campaign covered roughly 360,000 compounds. About 3,800 (1.1%) were called active. This excerpt belongs to a sample that is enriched for actives. Unmarked numbers belong to inactive results.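 The calls were made as follows: active = compounds causing at least 50% loss of cell viability in the single-dose screen, relative to plate controls; inactive = the rest.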
# Test: TRAIL-exposed caspase-8 expressing cell killing – NB7+C8 cells, ATPlite luminescence, TRAIL sensitizer project, primary screen (AID 624354)
# Details: at 10 µM, stronger effect = higher value
row,Structure (SMILES),"inhibition (viability loss, TRAIL sensitization)"
1,CN1CCC(CN)(N2CCN(c3ccccc3)CC2)CC1,6.93%
2,CCCc1cc(C(=O)Nc2ccc(C(=O)OC)cc2)cs1,-5.01%
3,CCCNc1c(N)c(=O)c1=O,-1.54%
4,CC(=O)Nc1c(-c2ccc(C)cc2)nc2ccc(Cl)cn12,-3.92%
5,Cc1ccc(OCCCC(=O)Nc2ccc3c(c2)OCCO3)cc1,-4.22%
6,O=C1C2C3C=CC(C4CC34)C2C(=O)N1c1nccs1 (configuration not stated),-2%
7,Cc1ccccc1OCC(=O)Nc1nc(C)c(C(=O)N(C)C)s1,3.67%
8,CCCCCc1c(-c2cccc(Br)c2)ncn1CCc1ccccc1OC,23.2%
9,Nc1ccccc1-c1nc2ccncc2[nH]1,12.6%
10,COc1cccc(-n2c(=O)c3c(C)c(C(=O)N(C)C)sc3n(CC(=O)NCCc3ccc(OC)c(OC)c3)c2=O)c1,-6.94%
11,O=C(Nc1ccc(Cl)cc1)c1cccc(OC(=S)N2CCOCC2)c1,12.3%
12,O=c1[nH]c(CCl)nc2cc(-c3ccc(Cl)cc3)sc12,94.8% (active)
13,CN(C)c1nc(N)nc(CSc2nnnn2-c2cccc3ccccc23)n1,40.6%
14,CCOC(=O)C1CCN(C(=O)C2CCN(S(=O)(=O)CC)CC2)CC1,-7.6%
15,Cc1cc(C)n(C(=O)CCNC(=O)c2ccccc2Cl)n1,4.1%
16,CC1(C)CC(N2CCN(C(c3ccccc3)c3ccccc3)CC2)=CC(=[N+]2CCCCC2)C1,53.6% (active)
17,c1c2c(cc3sc(N4CCCCC4)nc13)OCCO2,76.5% (active)
18,O=C1OCCN1C(=O)[C@H]1[C@H](c2ccc(Cl)cc2)C(c2cccc(Cl)c2)=NN1c1ccc(Br)cc1,-0.36%
19,COC(=O)N(NC(=O)C(O)(C(C)C)C(C)C)c1ccccc1,21.8%
20,CCOc1ccc(C(CCc2ccccc2)NC(=O)c2ccc(OC)c(OC)c2)cc1OCC (configuration not stated),30.5%
21,COc1cccc(NC(=O)CN(C)C(C)C(=O)Nc2ccc(C#N)cc2)c1 (configuration not stated),-8.39%
22,C[C@H]1NS(=O)(=O)c2cc(Cl)ccc2O[C@@H]1c1ccccc1,11.6%
23,O=C1C[C@@H]2c3c(cccc3CN1Cc1ccccc1)C[C@@H](O)[C@H]2O,-11.3%

row,Structure (SMILES),"inhibition (viability loss, TRAIL sensitization)"
1,COC(=O)c1ccccc1N=Nc1c(C)[nH][nH]c1=O,-4%
2,O=C(COC(=O)c1ccc(O)cc1O)c1ccc2c(c1)OCCO2,0.773%
3,COc1ccc(CC(N)c2csc(NC(=O)Cc3ccccc3)n2)cc1 (configuration not stated),-6.08%
4,COc1cc(-c2nc(S(=O)(=O)c3ccc(Cl)cc3)c(N(C)C)o2)cc(OC)c1OC,-2.14%
5,COc1cc(/C=N/N=C(\N)c2nonc2N)cc(OC)c1OC,36.5%
6,O=C(CC1SC(=Nc2ccccc2F)N(CCN2CCOCC2)C1=O)Nc1ccc(F)cc1F (configuration not stated),72.8% (active)
7,Cc1sc2ncn(CC(=O)NCCCC(=O)N3CCN(c4ccccc4F)CC3)c(=O)c2c1C,19.6%
8,COc1ccc(N(C)S(=O)(=O)c2cccc3nsnc23)cc1,-0.348%
9,O=C(Nc1nnc(-c2ccc(F)cc2)s1)c1c(F)cccc1Cl,1.33%
10,COc1ccc(COC(=O)c2n[nH]c3ccccc23)cc1F,-10.3%
11,CC(=O)Nc1ccc(C(=O)N(C2=NC(C)CS2)c2ccc(Cl)cc2)cc1 (configuration not stated),0.911%
12,COc1ccc(OC)c(/C=C/C(=O)c2ccc3c(c2)OCO3)c1,12.1%
13,O=C(CNC(=O)c1cc(=O)[nH]c2ccccc12)Nc1ccc(F)c(F)c1,-6.89%
14,COc1nnc(-c2ccc(C)c(S(=O)(=O)N(C)C)c2)c2ccccc12,-6.56%
15,OC[C@@H]1CN(Cc2ccc(Cl)cc2)C[C@H](n2cnc3c(NCc4ccncc4)ncnc32)O1,0.808%
16,Cc1ccc(CN2CCN(Cc3cccc(C)n3)CC2CCO)cc1 (configuration not stated),0.251%
17,O=[N+]([O-])c1ccc2oc(-c3cccc(O)c3)nc2c1,24.5%
18,COc1ccc2c(c1)CCCO[C@]21O[C@H](CCO)C[C@H](O)[C@H]1O,2.33%
19,O=C(NCc1ccccc1)C(c1ccc(F)cc1)N1CCN(C(=O)C2CCCO2)CC1 (configuration not stated),3.33%
20,COc1ccc(-c2nc3ccc(Br)cn3c2Cc2ccc(C)cc2)cc1OC,3.92%
21,NC(=O)c1c(NC(=O)c2ccccc2)sc2c1CCCC2,53.3% (active)
22,C[C@H]1COc2cc(N3CCSCC3)ccc2S(=O)(=O)N1,-6.12%
23,Cc1nn(-c2ccccc2)c(Cl)c1/C=N/NC(=O)c1nn(C)cc1[N+](=O)[O-],54.6% (active)

row,Structure (SMILES),"inhibition (viability loss, TRAIL sensitization)"
1,N#Cc1ccccc1NC(=O)c1ccc2c(c1)OCO2,0.697%
2,CC(C(=O)Nc1ccccc1-c1ccccc1)N1CCOCC1 (configuration not stated),-42%
3,C/C(=N\NC(=O)c1ccc(C)cc1)C1C(=O)c2ccccc2C1=O,8.6%
4,Cc1cccc2c1-c1sc(C(=O)NCCCN3CCc4ccccc4C3)cc1CO2,11.6%
5,Cc1ccccc1S(=O)(=O)NC(=O)C1(C)CCN1C(=O)C1(c2ccc(Cl)cc2)CC1 (configuration not stated),-8.57%
6,Nc1cc(C(F)(F)F)ccc1N1CCOCC1,-31.5%
7,O=c1c(-c2ccccc2Cl)c[nH]n1-c1ccccc1,1.07%
8,CN(C(=O)Nc1ccc(Cl)cc1)n1cnc2ccccc2c1=O,7.39%
9,CCN(CC)c1ccc(/C=N/Nc2nc(C)cc(C)n2)c(O)c1,51.5% (active)
10,CCc1ccc(CNC(=O)C2CC(=O)N(CCc3ccc(C)cc3)C2)cc1 (configuration not stated),8.62%
11,O=C(CN1CCN(S(=O)(=O)c2ccc(Cl)s2)CC1)NCc1ccc(Cl)cc1,15.3%
12,CC(C)NC(=O)CSc1nnc(COc2ccccc2Cl)o1,11.2%
13,CN1CCC(OC(=O)COc2ccc(Cl)cc2Cl)CC1,-7.75%
14,O=C(Nc1ccn(Cc2ccccc2F)n1)c1ccc(COc2ccc(Cl)cc2Cl)o1,11.2%
15,CCOc1ccc(-c2cc(C(=O)N/N=C/c3ccc(O)cc3)c3ccccc3n2)cc1,72.3% (active)
16,CCOC(=O)C1=C(c2ccccc2)N=C2SCC(=O)N2C1c1ccc(O)c(OC)c1 (configuration not stated),-13.7%
17,Cc1cc(=O)[nH]c(N/N=C/c2c(C)nn(-c3ccccc3Cl)c2Cl)n1,-2.12%
18,CCCCC(=O)Nc1cc(C)c2c(=O)oc3ccccc3c2n1,58.6% (active)
19,Cc1ccc(N/C=C/C(=O)c2ccccc2)cc1C,78.5% (active)
20,O=C(O)c1c(NC(=O)N2CCCC2)sc2c1CCCC2,1.53%
21,Cc1nc(NC(=O)c2ccc3c(c2)OCCO3)ccc1Br,21.7%
22,C#Cc1ccc(NC(=O)C2(C)CCN2C(=O)Cc2ccc(-c3ccccc3)cc2)cc1 (configuration not stated),73.3% (active)
23,CC1(C(=O)NS(=O)(=O)Cc2cccc(Cl)c2)CCN1C(=O)Cc1ccc(Cl)cc1Cl (configuration not stated),-0.832%

row,Structure (SMILES),"inhibition (viability loss, TRAIL sensitization)"
1,O=C(/C=C/c1ccc(Cl)cc1)NCCCn1ccnc1,-4.39%
2,Cc1ccc2sc(NNC(=O)c3ccc4c(c3)OCCO4)nc2c1C,-37.1%
3,O=C(Nc1ccn(Cc2ccccc2)n1)c1n[nH]c([N+](=O)[O-])c1Cl,62.6% (active)
4,COCCN(C(=O)c1ccco1)c1nnc(-c2ccc(OC)cc2)s1,15.7%
5,COC(=O)c1cc(S(=O)(=O)N2CCN(c3cc(C)ccc3C)CC2)c[nH]1,-3.18%
6,CC(C)CCN1CCN(Cc2cn[nH]c2C2CCCCC2)CC1CCO (configuration not stated),5.07%
7,CC(C)=NN1C(=O)c2ccccc2NC1(C)C,0.317%
8,CN(Cc1ccccc1)S(=O)(=O)c1nnc(NC(=O)c2ccccc2F)s1,-10.5%
9,O=C(NNS(=O)(=O)c1ccc([N+](=O)[O-])cc1)C1CCCCC1,-2.99%
10,CC(=O)N(Cc1cc(=O)[nH]c2ccccc12)c1ccc(C)cc1C,1.98%
11,Cc1cnc(NC(=O)c2ccccn2)s1,56% (active)
12,COc1ccc(C(C)NC(=S)NC2CCCCC2)cc1OC (configuration not stated),-10.3%
13,O=C(C[C@H]1C/C=C\C[C@@H](NC(=O)OCC2c3ccccc3-c3ccccc32)C(=O)O[C@@H](c2ccccc2)CNC1=O)N[C@H](CO)Cc1ccccc1,73.9% (active)
14,CC1COc2ccccc2N1C(=O)c1ccc(F)cc1 (configuration not stated),-8.83%
15,CCOc1ccc(N/C=C/C(=O)c2ccccc2)cc1,66.6% (active)
16,Nc1c(-c2cccc(Cl)c2)cnn1-c1cccc([N+](=O)[O-])c1,-1.5%
17,O=C(CN1C(=O)c2cccnc2Oc2ccc(Cl)cc21)Nc1ccc(F)cc1,4.45%
18,CC(C)(C)OC(=O)C[C@@H]1C/C=C\C[C@@H](CC(=O)N[C@H](CO)Cc2ccccc2)C(=O)NC[C@@H](c2ccccc2)OC1=O,3.83%
19,Cc1ccc(S(=O)(=O)NNC(=S)NC(C)(C)C)cc1,-2.34%
20,C=CCCC(=O)N1C[C@H]2CON(C)[C@H]2C[C@H]1c1cccc(Nc2ccccc2)c1,-0.674%
21,C=CCN(CC=C)C(=O)COC(=O)c1n[nH]c2ccccc12,9.77%
22,CC(C#N)OC(=O)c1cccnc1SCC(=O)Nc1ccc2c(c1)OCO2 (configuration not stated),4.56%
23,CCN(CC)CCNC(=O)C1c2ccccc2C(=O)N(C)C1c1cn(C)c2ccccc12 (configuration not stated),14.1%
